From PubChem BioAssay
Unmarked numbers belong to inactive results. Active and inactive are the calls of the source. Unless noted, no stated cut-off is given here; in the data, active means inhibition above about 44%; inactive means the rest.

How the values were obtained:
[1] = StAR promoter reporter inhibitors, counter-screen for LRH-1 inverse agonist project, cell-based, luminescence, high throughput (AID 651611; in the data active means inhibition above about 28%); settings: StAR promoter luciferase reporter counterscreen, at 3.6 µM, hits give high values
[2] = biological target: Nuclear receptor subfamily 5 group A member 2 (Homo sapiens) (UniProt O00482); assay: LRH-1 (NR5A2) inverse agonists, retest, confirmation, cell-based, luminescence (AID 651613; in the data active means inhibition above about 42%;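 further: HEK293T cells co-transfected with LRH-1 and StAR promoter luciferase reporter; 0% = vehicle wells and 100% = parental cells lacking receptor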); settings: cell-based LRH-1 luciferase reporter, inverse agonism; at 3.6 µM; hits give high values
Nuclear receptor subfamily 5 group A member 2 (Homo sapiens), sequence (O00482 whole entry, looked up): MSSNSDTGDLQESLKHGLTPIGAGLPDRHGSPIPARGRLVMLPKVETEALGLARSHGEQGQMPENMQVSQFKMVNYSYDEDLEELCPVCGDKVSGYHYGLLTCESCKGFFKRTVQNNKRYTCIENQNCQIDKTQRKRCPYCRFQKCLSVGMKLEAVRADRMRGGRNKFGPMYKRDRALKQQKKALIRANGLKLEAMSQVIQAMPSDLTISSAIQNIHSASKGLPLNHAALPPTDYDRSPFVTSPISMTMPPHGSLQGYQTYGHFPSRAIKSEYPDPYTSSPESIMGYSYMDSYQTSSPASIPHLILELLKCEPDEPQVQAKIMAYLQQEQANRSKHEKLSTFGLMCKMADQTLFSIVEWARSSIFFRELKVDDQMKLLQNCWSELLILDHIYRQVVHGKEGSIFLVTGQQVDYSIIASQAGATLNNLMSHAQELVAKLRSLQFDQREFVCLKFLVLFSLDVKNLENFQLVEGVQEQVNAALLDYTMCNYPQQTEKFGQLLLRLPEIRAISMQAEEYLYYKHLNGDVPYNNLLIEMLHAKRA

[3] = biological target: Steroidogenic factor 1 (Homo sapiens) (UniProt Q13285); assay: SF1 (NR5A1) inverse agonists, counter-screen for LRH-1 inverse agonist project, cell-based, luminescence, high throughput (AID 651614); settings: cell-based SF1 luciferase reporter, at 3.6 µM, hits give high values;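 further: cells cotransfected with StAR promoter reporter and SF1 expression vector; 0% = vehicle on cells with receptor and 100% = vehicle on cells lacking receptor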
Steroidogenic factor 1 (Homo sapiens), sequence (Q13285 whole entry, looked up, the tested form may be a part): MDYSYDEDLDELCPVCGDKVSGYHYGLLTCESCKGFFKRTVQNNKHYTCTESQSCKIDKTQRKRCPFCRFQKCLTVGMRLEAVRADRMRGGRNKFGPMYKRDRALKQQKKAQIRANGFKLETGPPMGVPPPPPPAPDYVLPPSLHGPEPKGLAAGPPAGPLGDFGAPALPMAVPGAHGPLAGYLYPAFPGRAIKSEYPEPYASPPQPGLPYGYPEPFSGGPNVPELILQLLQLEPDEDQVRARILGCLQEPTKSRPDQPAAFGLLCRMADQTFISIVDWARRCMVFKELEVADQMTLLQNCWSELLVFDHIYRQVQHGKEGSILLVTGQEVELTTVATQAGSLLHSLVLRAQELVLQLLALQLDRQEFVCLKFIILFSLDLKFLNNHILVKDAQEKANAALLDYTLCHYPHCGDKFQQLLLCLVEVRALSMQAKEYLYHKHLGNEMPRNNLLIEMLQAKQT

[4] = VP16 transactivation reporter inhibitors, counter-screen for LRH-1 inverse agonist project, cell-based, luminescence, high throughput (AID 651615; in the data active means inhibition above about 33%); settings: Gal4-VP16 luciferase reporter cells, at 3.6 µM, hits give high values

Structure (SMILES) | inhibition [1] | inhibition [2] | inhibition [3] | inhibition [4]
COc1ccc(-c2cc3nc(-c4ccccc4)cc(N4CCN(C(C)=O)CC4)n3n2)cc1 | 32.4% (active) | 31.1% | 39.3% | -11.9%
Cc1cc(C)c2c(N)c3cccc(C)c3nc2n1 | 30.8% (active) | 105% (active) | 45.8% (active) | 89% (active)
O=C(c1cc(COc2cccc3cnccc23)on1)N1CCCC(CCCO)C1 (stereo not given) | 35.4% (active) | 66.4% (active) | 70.5% (active) | 63.5% (active)
O=C(CCl)Nc1ccc(N2CCCCCC2)cc1 | 25% | 54.6% (active) | 51.3% (active) | -8.63%
Cc1onc(NC(=O)c2ccc([N+](=O)[O-])o2)c1Br | 4.26% | 64.9% (active) | 58.4% (active) | -9.49%
O=C(c1ccc(Oc2ccc(Cl)cc2)c([N+](=O)[O-])c1)N1CCCC1 | -14.7% | 33.5% | 38% | -0.01%
O=C(COc1ccc(Nc2ccccc2)cc1)Nc1ccncc1 | 19.2% | 52.8% (active) | 51.6% (active) | 41.4% (active)
CCn1nnnc1SCC(=O)N(C)C1CCS(=O)(=O)C1 (stereo not given) | 12.5% | 47.9% (active) | 48.1% (active) | -0.7%
COc1cc(CCNc2ccc3nnc(-c4ccccc4)n3n2)cc(OC)c1OC | 50.7% (active) | 37.5% | 28.6% | -65.1%
O=C(COC(=O)CCN1C(=O)C2CC=CCC2C1=O)NCCc1ccccc1 (stereo not given) | 11.9% | 40.1% | 44.8% (active) | 3.03%
CC(=O)C1=C(c2cccc([N+](=O)[O-])c2)N(C(C)=O)n2c(C)nnc2S1 | 5.25% | 58.4% (active) | 50.3% (active) | -4.12%
O=C(Nc1c(F)cccc1F)c1cnc(N2CCN(c3ccccn3)CC2)c2ccccc12 | 41.4% (active) | 41% | 35.2% | 17.4%
Cc1ccc(NC(=O)CSc2ccc3c(c2)OCCO3)c(O)c1 | 11.1% | 54.6% (active) | 46.5% (active) | 35.5% (active)
Cc1ccc(C)c(NC(=O)CSc2nnc(CCNC(=O)OC(C)(C)C)o2)c1 | 20.9% | 59.2% (active) | 59.8% (active) | -2.78%
COc1ccc(NC(=O)CSc2nc3nc(C)cc(C)c3c(=O)[nH]2)cc1 | 3.79% | 43.6% (active) | 48.5% (active) | -2.26%
Cc1cc(C)nc(SCC(=O)Nc2ccc(N3CCOCC3)c(Cl)c2)n1 | -5.17% | 67.5% (active) | 59.8% (active) | 35.7% (active)
COc1ccc(NC(=O)CSc2nc(O)cc(=O)n2-c2ccccc2OC)cc1 | 4.7% | 47.5% (active) | 38.3% | 2.37%
C/C(=N\Nc1nc(C)c(C)s1)c1ccc([N+](=O)[O-])cc1 | -12.6% | 49.1% (active) | 47.8% (active) | -2.81%
COC(=O)CNc1nc(-c2cccnc2)nc2ccccc12 | 16.8% | 44.6% (active) | 42.2% | -0.85%
CCOc1ccc(NC(=O)Cn2cc(C(C)=O)c3ccccc32)cc1 | 22.7% | 78.3% (active) | 73.8% (active) | 41.9% (active)
O=C(COc1cccc2c1CCNC2=O)Nc1cccc(C(F)(F)F)c1 | 5.78% | 52.5% (active) | 29.9% | -20.7%
CC(=O)N1CCN(c2ccccc2NC(=O)c2cc3ccccc3o2)CC1 | 9.44% | 43.5% (active) | 37.7% | 2.75%
CCOC(=O)c1ccc(Nc2nc(-c3cccnc3)nc3ccccc23)cc1 | 44.5% (active) | 49.6% (active) | 41.1% | 11.4%
COc1ccc(/C=N/NC(=O)c2ccc(NC(=O)c3cccc([N+](=O)[O-])c3)cc2)c(OC)c1 | 13.1% | 53.6% (active) | 46.5% (active) | 2.35%
Cc1ccc(-c2nc3ncccc3o2)cc1NC(=O)c1ccc([N+](=O)[O-])o1 | 24.2% | 57.8% (active) | 69.4% (active) | -15.3%
